Consider 40 compounds from the supplement of paper PMC9262897, “Low-cost anti-mycobacterial drug discovery using engineered E. coli” (Nature Communications, 2022).

Where a name gives a salt, the structure may show the parent alone. ± gives the standard deviation of the averaged measurements.

The test system of the assay is E. coli TESEC Alr+ wild-type control. As to the kind of experiment: growth (OD600 after 10 h); higher = more growth (less inhibition). As to conditions: compound 0.1 mM; raw OD600 reference: median of DMSO wells 0.49, cell-free background 0.052. As for the experimental part:
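TESEC Mtb Alr E. coli (ΔaraC ΔtolC ΔentC Δalr ΔdadX, arabinose-inducible Mtb Alr) or the Alr+ wild-type control strain, grown in defined M9-fructose medium without D-alanine in 96-well plates with Prestwick library compounds at 0.1 mM and 1% DMSO. Low Alr induction is 0.1 µM arabinose and high induction is 10 mM arabinose.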
Take `CC1(C)S[C@@H]2[C@H](NC(=O)[C@H](N)c3ccc(O)cc3)C(=O)N2[C@H]1C(=O)O` [Amoxicillin]: the growth came out at 0.572 ± 0.07.
For the compound `CC1(C)S[C@@H]2[C@H](NC(=O)[C@H](C(=O)O)c3ccsc3)C(=O)N2[C@H]1C(=O)O` [Ticarcillin sodium], the growth is 0.577 ± 0.095.
With `O=C(CCCN1CCC(O)(c2ccc(Cl)cc2)CC1)c1ccc(F)cc1` [Haloperidol], the growth came to 0.354 ± 0.006.
The compound `C=CC(N)CCC(=O)O` (stereo not given) [Vigabatrin] came in with a growth of 0.586 ± 0.13.
Regarding `Cc1cc(C(C)(C)C)cc(C)c1CC1=NCCN1` [Xylometazoline hydrochloride], the growth was 0.4501 ± 0.0037.
As for `CSc1nc2cc(Cl)c(Oc3cccc(Cl)c3Cl)cc2[nH]1` [Triclabendazole], the growth is 0.0897 ± 0.0096.
To `CS(=O)(=O)Nc1ccc([N+](=O)[O-])cc1Oc1ccccc1` [Nimesulide] belongs 0.3996 ± 0.002.
`O=C(OCCOCCO)c1ccccc1Nc1cccc(C(F)(F)F)c1` [Etofenamate] had a growth of 0.0535 ± 0.0025.
For `CC[C@H]1OC(=O)[C@H](C)[C@@H](O[C@H]2C[C@@](C)(OC)[C@@H](O)[C@H](C)O2)[C@H](C)[C@@H](O[C@@H]2O[C@H](C)C[C@H](N(C)C)[C@H]2O)[C@](C)(OC)C[C@@H](C)C(=O)[C@H](C)[C@@H](O)[C@]1(C)O` [Clarithromycin] the value was 0.055 ± 0.00044; for `CN(C)CC/C=C1\c2ccccc2CSc2ccccc21` [Dosulepin hydrochloride], 0.425 ± 0.028; for `CC(=O)CC(c1ccc([N+](=O)[O-])cc1)c1c(O)c2ccccc2oc1=O` (stereo not given) [Acenocoumarol], 0.503 ± 0.0074.
To `NS(=O)(=O)c1cc2c(cc1Cl)N=C(CSCc1ccccc1)NS2(=O)=O` [Benzthiazide] belongs 0.606 ± 0.051; to `CC1(C)O[C@@H]2C[C@H]3[C@@H]4C[C@H](F)C5=CC(=O)C=C[C@]5(C)[C@H]4[C@@H](O)C[C@]3(C)[C@]2(C(=O)CO)O1` [Flunisolide], 0.418 ± 0.031.
With `Cc1cc(=O)oc2cc(O)ccc12` [Hymecromone], the growth amounted to 0.631 ± 0.01.
Turning to `Nc1ccc(S(=O)(=O)Nc2cnc3ccccc3n2)cc1` [Sulfaquinoxaline sodium salt], the growth came out at 0.47 ± 0.082.
On to `CC1COc2c(N3CCN(C)CC3)c(F)cc3c(=O)c(C(=O)O)cn1c23` (stereo not given) [Ofloxacin], for which the growth turned out to be 0.0509 ± 0.00059.
Take `COC(=O)Nc1nc2cc(Sc3ccccc3)ccc2[nH]1` [Fenbendazole]: the growth was 0.56 ± 0.072.
The compound `CCN(CC)CCNC(=O)COc1ccc(OC)cc1` [Mefexamide hydrochloride] came in with a growth of 0.501 ± 0.067.
`CC[N+](CC)(CC)CCC(O)(c1ccccc1)C1CCCCC1` (stereo not given) [Tridihexethyl chloride]: the growth turned out to be 0.437 ± 0.045.
To `Cn1c(=O)c2c(ncn2C)n(C)c1=O` [Caffeine] belongs 0.617 ± 0.065; to `OCCN1CCN(CC/C=C2/c3ccccc3Sc3ccc(Cl)cc32)CC1` [Zuclopenthixol dihydrochloride], 0.049 ± 0.0005.
Turning to `C=C1c2cccc(O)c2C(O)=C2C(=O)[C@]3(O)C(O)=C(C(N)=O)C(=O)[C@@H](N(C)C)[C@@H]3[C@@H](O)[C@H]12` [Methacycline hydrochloride], the growth stood at 0.0598 ± 0.0011.
Consider `CC(=O)Nc1ccc(OCC(O)CNC(C)C)cc1` (stereo not given) [Practolol], for which the growth was 0.643 ± 0.039.
In the case of `CN(Cc1cc(Br)cc(Br)c1N)C1CCCCC1` [Bromhexine hydrochloride], the growth was 0.0641 ± 0.0033.
As for `O=c1[nH]cc(F)c(=O)[nH]1` [5-fluorouracil], the growth turned out to be 0.556 ± 0.066.
The compound `COc1ccc(CC(C)NCC(O)c2ccc(O)c(NC=O)c2)cc1` (stereo not given) [Formoterol fumarate] yielded a growth of 0.501 ± 0.04.
Turning to `C=CCOc1ccccc1OCC(O)CNC(C)C` (stereo not given) [Oxprenolol hydrochloride], the growth amounted to 0.554 ± 0.095.
With `Cc1ccc(N(CC2=NCCN2)c2cccc(O)c2)cc1` [Phentolamine hydrochloride], the growth amounted to 0.452 ± 0.0089.
For the compound `CO[C@H]1C[C@H](O[C@H]2[C@H](C)[C@@H](O[C@@H]3O[C@H](C)C[C@H](N(C)C)[C@H]3OC(C)=O)[C@@H](C)C[C@@]3(CO3)C(=O)[C@H](C)[C@@H](OC(C)=O)[C@@H](C)[C@@H](C)OC(=O)[C@@H]2C)O[C@@H](C)[C@@H]1OC(C)=O` [Troleandomycin], the growth came to 0.0617 ± 0.0015.
In turn, `OCCOCCN1CCN(C(c2ccccc2)c2ccc(Cl)cc2)CC1` (stereo not given) [Hydroxyzine dihydrochloride] came in with a growth of 0.45 ± 0.02.
To `CCCCC1C(=O)N(c2ccccc2)N(c2ccc(O)cc2)C1=O` (stereo not given) [Oxyphenbutazone] belongs 0.436 ± 0.036; to `CC#C[C@]1(O)CC[C@H]2[C@@H]3CCC4=CC(=O)CCC4=C3[C@@H](c3ccc(N(C)C)cc3)C[C@@]21C` [Mifepristone], 0.337 ± 0.037.
For `CCC(NC(C)C)C(O)c1ccc(O)c(O)c1` (stereo not given) [Isoetharine mesylate salt] the value was 0.64 ± 0.039; for `COc1ncnc(NS(=O)(=O)c2ccc(N)cc2)c1OC` [Sulfadoxine], 0.594 ± 0.022; for `C#C[C@]1(O)CC[C@H]2[C@@H]3CCC4=CC(=O)CC[C@@H]4[C@H]3CC[C@@]21C` [Norethindrone], 0.427 ± 0.016.
In the case of `Cc1ccccc1OCC(O)CO` (stereo not given) [Mephenesin], the growth was determined as 0.494 ± 0.1.
For `Nc1nc(=O)c2c([nH]1)NC[C@@H](CNc1ccc(C(=O)N[C@@H](CCC(=O)O)C(=O)O)cc1)N2C=O` [Folinic acid calcium salt] the value was 0.567 ± 0.12; for `Cn1c(=O)c2c(ncn2CC(O)CO)n(C)c1=O` (stereo not given) [Diprophylline], 0.45 ± 0.05; for `CN1CCOC(c2ccccc2)c2ccccc2C1` (stereo not given) [Nefopam hydrochloride], 0.543 ± 0.081.
`Cc1c(NC(C)C)c(=O)n(-c2ccccc2)n1C` [Isopyrin hydrochloride] registered a growth of 0.44 ± 0.036.
